Calls of active or inactive are those of the source. Unless noted, the rule behind the calls is not given here.

Test [1] concerns XIP peptide (Xip251-270) binding. In words: small-molecule binders of XIP peptide, primary screen, biochemical, small-molecule microarray, fluorescence 635/667 nm, 0.1 µg/mL protein (AID 1182). The following applies: fluorescent protein binding, 635 nm, higher = more signal, called active from +8 up or from −8 down.
Test [2] has as its system XIP peptide (Xip251-270). In words: small-molecule binders of XIP peptide, primary screen, biochemical, small-molecule microarray, fluorescence 635/667 nm, 0.5 µg/mL protein (AID 1183). The following applies: small-molecule microarray binding, fluorescence 635 nm; higher = more signal.
A short description of test [3]: Plasmodium falciparum growth inhibition, primary screen, strain 3D7, DAPI fluorescence, 100 nL (AID 1184).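 Note: parasites grown inside human red blood cells in medium with human serum.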 The following applies: P. falciparum 3D7 growth, 3 d, higher = more signal.
For test [4], the target named is Homeobox protein Hox-A13 (Mus musculus) (UniProt Q62424). Put plainly: inhibitors of HoxA13-DNA binding, primary screen, biochemical, fluorescence polarization, labeled oligonucleotide (AID 1185). The following applies: 15 min, higher = more signal, called active from +8 up or from −8 down. A general note: In fluorescence polarisation assays a small probe gives low polarisation when free and higher when bound to something large.
Homeobox protein Hox-A13 (Mus musculus), sequence (Q62424 whole entry, looked up): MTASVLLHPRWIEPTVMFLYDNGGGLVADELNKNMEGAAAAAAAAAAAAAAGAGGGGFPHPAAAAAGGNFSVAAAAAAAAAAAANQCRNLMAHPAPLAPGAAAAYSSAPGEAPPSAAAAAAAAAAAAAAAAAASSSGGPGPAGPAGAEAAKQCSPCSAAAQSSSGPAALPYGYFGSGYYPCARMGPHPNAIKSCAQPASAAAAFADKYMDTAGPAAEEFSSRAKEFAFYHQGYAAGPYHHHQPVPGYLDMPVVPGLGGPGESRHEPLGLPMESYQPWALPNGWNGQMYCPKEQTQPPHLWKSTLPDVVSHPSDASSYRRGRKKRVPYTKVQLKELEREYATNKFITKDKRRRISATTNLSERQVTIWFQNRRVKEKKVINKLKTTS

Test [5] is described as follows: inhibitors of hydroxyurea-induced Chk1 phosphorylation, primary screen, imaging, HeLa, phospho-Chk1 antibody, percent positive cells (AID 1186). The following applies: hydroxyurea-induced phospho-Chk1 immunofluorescence imaging, higher = more signal.
A short description of test [6]: inhibitors of hydroxyurea-induced Chk1 phosphorylation, primary screen, imaging, HeLa, phospho-Chk1 nuclear intensity (AID 1187). The note with it: hydroxyurea-induced phospho-Chk1 immunofluorescence imaging, higher = more signal.

On to `CC(=O)NCCCC[C@@H]1NC(=O)[C@H]2C[C@@H](C(=O)NCCCCCNC(=O)CS)[C@@H](c3ccc(O)cc3)N2C1=O`, for which the composite z-score in test [1] was 0.184 (inactive); in test [2], 0.805. For the same molecule, the z-score in test [3] is 0.147; in test [4], -3.02 (inactive); in test [5], 0.0401 (inactive); in test [6], 0.176 (inactive).

`COCCOC(=O)N1C(=O)[C@@]2(c3cc(C#Cc4ccc(OC)cc4)ccc31)[C@H](c1ccc(O)cc1)N1[C@H](c3ccccc3)[C@H](c3ccccc3)OC(=O)[C@H]1[C@@H]2C(=O)Nc1nc2ccccc2s1`: the results for the composite z-score in test [1] and in test [2] were 0.691 (inactive) and 0.641, respectively. In addition, the z-score in test [3] was -0.0098; in test [4], -0.183 (inactive); in test [5] it was -0.233 (inactive); in test [6], -0.215 (inactive).

As to `CC(=O)NCCCC[C@@H]1NC(=O)[C@H]2C[C@@H](C(=O)O)[C@@H](c3ccc(O)cc3)N2C1=O`, the composite z-score was 1.01 (inactive) in test [1] and 0.764 in test [2]. Also, the z-score in test [3] was -1.71; in test [4], 4.77 (inactive); in test [5], 0.402 (inactive); in test [6], 0.207 (inactive).

For the molecule `C=C(CCCC)/C(=C/C[C@H](OC(C)=O)c1ccccc1OCCO)c1cnc2ccccc2c1`, the composite z-score in test [1] was 2.68 (inactive); in test [2], 0.657. The z-score in test [3] was -2.52; in test [4], -5.13 (inactive); in test [5], 0.444 (inactive); in test [6], 0.328 (inactive).

Regarding `C=CC[C@]1(C(=O)NCc2ccccc2)N=C(c2ccc(OCCCO)cc2)O[C@H]1c1ccccc1CN=[N+]=[N-]`, the composite z-score was -0.274 (inactive) in test [1] and 0.338 in test [2]. Also, the z-score in test [3] was -2.53; in test [4], 0.343 (inactive); in test [5], -0.158 (inactive); in test [6] it was -0.402 (inactive).

On to `O=C1NC(=O)C2C1C=CC(C(O)c1ccc(-c3ccccc3)s1)N2Nc1ccc(Cl)cc1Cl` (configuration not stated), for which the composite z-score in test [1] was -0.142 (inactive); in test [2] it was 0.701. The z-score in test [3] is -0.0328; in test [4] it was -3.64 (inactive); in test [5], 0.197 (inactive); in test [6], 0.136 (inactive).

For the molecule `O[C@@H](Cc1ccccc1)[C@@H](/C=C/C1CC1)NCc1cccc(Cl)c1`, the results for the composite z-score in test [1] and in test [2] were -0.58 (inactive) and -0.134, respectively. Moreover, the z-score in test [3] was -1.44; in test [4] it was 0.306 (inactive); in test [5] it was -0.303 (inactive); in test [6] it was -0.682 (inactive).

As to `C[C@H]1C2[C@H](Cc3ccccc3)NC(=O)[C@]23C(=O)NCC(=O)N2CCC[C@H]2C(=O)NC/C=C/CCC/C=C/C3[C@@H]2O[C@]12C` (some centres not stated), the composite z-score is -0.416 (inactive) in test [1] and -0.56 in test [2]. In addition, the z-score is -1.48 in test [3], -3.96 (inactive) in test [4], 0.0614 (inactive) in test [5] and 0.0823 (inactive) in test [6].

Regarding `COc1ccc(NN2C(C(O)c3ccc(N(C)C)cc3)C=CC3C(=O)N(C4CCCCC4)C(=O)C32)cc1` (configuration not stated), the composite z-score in test [1] was 1.02 (inactive); in test [2] it was 0.68. The z-score in test [3] was -0.087; in test [4], -4.68 (inactive); in test [5], -0.217 (inactive); in test [6], -0.837 (inactive).

As for `CC=CC(O)C1C=CC2C(=O)N(C)C(=O)C2N1N(c1ccccc1)c1ccccc1` (configuration not stated), the composite z-score in test [1] is 0.212 (inactive); in test [2], 0.414. The z-score in test [3] was 0.0212; in test [4] it was -0.125 (inactive); in test [5], 0.341 (inactive); in test [6] it was 0.365 (inactive).

Consider `CCCCN1CC=CC23O[C@@H]4C=CCOC(=O)[C@@H]4[C@H]2C(=O)N(CCCCCCO)[C@@H]3C1=O` (some centres not stated), for which the composite z-score in test [1] is 1.31 (inactive); in test [2] it was -1.46. Further, the z-score in test [3] was -0.198; in test [4], -4.53 (inactive); in test [5], -0.0344 (inactive); in test [6], -0.364 (inactive).

On to `COc1ccc(CCNC(=O)[C@@]2(C)c3ccccc3C(=O)N(c3ccc(C)cn3)[C@H]2c2ccc(CO)cc2)cc1`, for which the composite z-score in test [1] is 1.66 (inactive); in test [2] it was 0.639. Moreover, the z-score in test [3] was 1.36; in test [4], -1.58 (inactive); in test [5], 0.366 (inactive); in test [6], 0.822 (inactive).

Consider `CC1CC/C=C\[C@H]2OC34C=CCN(Cn5nnc6ccccc65)C(=O)[C@H]3N(CCCCCO)C(=O)[C@@H]4C2C(=O)O1` (some centres not stated), for which the results for the composite z-score in test [1] and in test [2] were -0.369 (inactive) and -0.745, respectively. Further, the z-score in test [3] was -0.585; in test [4], -3.77 (inactive); in test [5], -0.749 (inactive); in test [6], -0.2 (inactive).

Turning to `CCOc1cc(C(O)C2C=CC3C(=O)N(c4ccccc4)C(=O)C3N2Nc2ccc(C(C)C)cc2)ccc1O` (configuration not stated), the composite z-score in test [1] is 0.429 (inactive); in test [2] it was 0.828. Besides, the z-score in test [3] was -0.85; in test [4] it was -4.72 (inactive); in test [5] it was 0.415 (inactive); in test [6] it was 0.241 (inactive).

On to `CCOC(=O)C[C@H]1[C@H](OC(=O)c2ccc(-c3ccccc3)cc2)[C@@H](NC(=O)c2ccccc2)c2cc(OCCCO)ccc2N1C(=O)c1ccc2ccccc2n1`, for which the composite z-score in test [1] is 0.304 (inactive); in test [2], 0.0388. The z-score in test [3] was 1.24; in test [4], -1.19 (inactive); in test [5], -0.0348 (inactive); in test [6], -0.234 (inactive).

In the case of `COCCOC(=O)N1C(=O)[C@@]2(c3ccccc31)[C@H](C(N)=O)[C@H]1C(=O)O[C@H](c3ccccc3)[C@H](c3ccccc3)N1[C@@H]2c1ccc(O)cc1`, the results for the composite z-score in test [1] and in test [2] were -0.114 (inactive) and 0.726, respectively. Moreover, the z-score was 0.373 in test [3], -4.73 (inactive) in test [4], -0.0504 (inactive) in test [5] and -0.194 (inactive) in test [6].

Consider `COc1cc2c(cc1O)C(c1cccs1)N(Cc1ccc([N+](=O)[O-])o1)CC2` (configuration not stated), for which the composite z-score in test [1] is 0.243 (inactive); in test [2], 0.947. The z-score was -0.316 in test [3], -6.24 (inactive) in test [4], -0.334 (inactive) in test [5] and -0.445 (inactive) in test [6].

Source of the values: PubChem BioAssay.
